# Screening results from PubChem BioAssay.
# hcDAF-12 act: activates DAF-12 receptor from parasite H. contortus | HEK293 hcDAF-12 lit1-tk-luc reporter, luminescence; 0% DMSO, 100% Δ7-dafachronic acid | activation, % at 6.8 µM | 370,000 compounds, 1.4% hits | AID 652067;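 active means activation above the mean of all tested compounds plus 3 SD, cut at about 5.5% in these data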;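 further: 100% = response to 3 µM Δ7-dafachronic acid high control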
# ssDAF-12 act: activates DAF-12 receptor from parasite S. stercoralis; 370,000 compounds, 1% hits; AID 652126; HEK293 ssDAF-12/GRIP1 lit1-tk-luc reporter, luminescence; % of 3 µM dafachronic acid response; activation, % at 6.8 µM;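 active means activation above the mean over all tested compounds plus 3 SD, cut at about 0.9% in these data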;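 further: 0% = DMSO-only wells and 100% = 3 µM delta7-dafachronic acid wells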
# hgDAF-12 ag: agonists of H. glycines DAF-12 nuclear receptor | AID 687014 | activation, % at 6.8 µM | HEK293 GAL4-hgDAF12 UAS-luciferase reporter, agonist luminescence; normalized to butyrate control | 370,000 compounds, 1.8% hits;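 active means activation above a cutoff set at the mean of all screened compounds plus 3 SD, cut at about 10% in these data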;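 further: 0% = DMSO wells and 100% = sodium butyrate wells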
# FXN GAA850 act: activators of GAA850 frataxin (FXN) promoter; HEK293 lucGAA850 FXN promoter luciferase reporter, 24 h; percent of 10 µM SAHA response; AID 540364; 360,000 compounds, 0.56% hits; activation, % at 6 µM;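 active means activation above the average of all compounds screened plus 3 SD, cutoff fixed separately per campaign, cut at about 7.5% in these data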;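 further: 0% = DMSO wells and 100% = 10 µM SAHA wells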
# DAX1 inh-1: DAX1 (NR0B1) inhibition, primary screen | HEK293T StAR-luciferase reporter, SF-1/DAX-1 repression relief | inhibition, % at 6.8 µM | 370,000 compounds, 1.1% hits | AID 652010;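 active means inhibition above the mean over all tested compounds plus 3 SD, cut at about 3.6% in these data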;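 further: 0% = DAX-1 cells with DMSO and 100% = cells lacking DAX-1 with DMSO; higher inhibition means more luminescence from relief of DAX-1 repression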
# DAX1 inh-2: inhibitors of human orphan nuclear receptor DAX1 (NR0B1) | HEK293 Gal4-DAX1 luciferase reporter, luminescence | inhibition, % at 6.75 µM | 340,000 compounds, 0.99% hits | AID 504766;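 active means inhibition above the mean over all tested compounds plus 3 SD, cut at about 4.2% in these data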;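 further: 0% = DAX1-transfected cells with DMSO and 100% = empty-vector control cells with DMSO; inhibition shows as a rise in luminescence from relieved DAX1 repression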
# Target sequence (P51843 207-470 limits assumed): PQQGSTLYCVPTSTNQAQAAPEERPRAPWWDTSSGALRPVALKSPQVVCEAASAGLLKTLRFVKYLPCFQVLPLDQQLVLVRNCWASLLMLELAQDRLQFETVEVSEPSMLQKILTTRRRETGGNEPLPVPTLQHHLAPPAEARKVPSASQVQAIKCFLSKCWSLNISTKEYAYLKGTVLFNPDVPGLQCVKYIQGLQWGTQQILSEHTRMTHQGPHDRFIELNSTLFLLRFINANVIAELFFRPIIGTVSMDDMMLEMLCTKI
# Active calls of the source: *; . = not tested or not shown. Rows were chosen to be rich in hits. Some 4.5% of all compounds tested hit in one or more screens of this group.
SMILES,hcDAF-12 act,ssDAF-12 act,hgDAF-12 ag,FXN GAA850 act,DAX1 inh-1,DAX1 inh-2
CCCS(=O)(=O)N1CCN(C2CCC(C)CC2)CC1 (stereo not drawn),-1,-2,-2,-1,-1,5.7*
CCOc1ccc(CCNC(=O)c2cc3sccc3n2Cc2ccccc2)cc1OCC,-4,-1,-5,.,.,.
Cc1ccc2nc3c(c(N)c2c1)CCN3c1ccccc1,0,-2,0,-1,-1,-2
CC1(C)C2CC[C@]3(C)C(CC=C4[C@@H]5C[C@@](C)(CO)[C@@H](O)C[C@]56C[C@@H](OC6=O)[C@]43C)[C@@]2(C)CC[C@@H]1O (stereo partly drawn),-1,-2,1,-2,0,5.5*
COC(=O)[C@]12C[C@H](CC(=O)NCCC(C)C)C(=O)N(Cc3ccc4c(c3)OCO4)C1=C[C@H](C(C)(C)C)O[C@@H]2C,0,-1,-1,.,0,.
O=c1cc(-c2ccsc2)oc2cc(-c3ccc4c(c3)OCO4)ccc12,1,-2,0,0,0,4.7*
O=C(Cn1c(COc2ccccc2)nc2ccccc21)Nc1cccc(Cl)c1,1,-1,4,1,0,1
N#Cc1ccc(/C=C2\CC3(OC(=O)c4ccc(Cl)cc4)CCCN2C3)cc1 (stereo not drawn),-2,-1,0,.,0,.
C(=N\Nc1ccccc1)/c1ccc(N2CCOCC2)cc1,4,1.2*,13*,3,2,2
Cn1c(-c2ccc(Br)o2)nc2cc(Br)ccc21,1,-1,2,6,1,4.5*
CN(C)CCNc1oc(/C=C/c2ccccc2)nc1C#N,-2,0,0,5,0,-1
Clc1ccc2nc(-c3ccc(Cl)nc3)[nH]c2c1,3,0,12*,3,0,3
CCC(=O)Nc1ccc2ccccc2c1,-4,-1,-3,2,0,1
Cc1ccsc1/C=N/Nc1ccc(C(=O)O)cc1,6.4*,0,2,-4,1,-5
COc1ccc(-c2cc3nc4n(c(=O)c3s2)CCCCC4)cc1,5,0,10,3,3,7.8*
Cc1cc(Oc2nc3c(C)cccn3c(=O)c2/C=C(\C#N)S(=O)(=O)c2ccccc2)ccc1Cl,6.2*,1,4,1,1,0
Cc1[nH]c2ccccc2c1/C=N/NC(=O)CCC(=O)NCc1ccccc1,2,1,6,1,0,1
O=C(c1cccc(I)c1)N1CCC(Oc2cccnc2)CC1,-1,-2,-2,.,1,.
CC1(NC(=S)NCCCCCCNC(=S)NC2(C)CCS(=O)(=O)C2)CCS(=O)(=O)C1 (stereo not drawn),-1,-2,0,2,1,5.0*
COc1cc(C=C2C(=O)c3ccccc3C2=O)cc(OC)c1,4,0,4,0,0,4.7*
CC(=O)Oc1oc(-c2ccccc2)nc1/C=N/c1ccccn1,2,-1,6,1,2,5.1*
Cc1ccc(-n2c(C)cc(/C=C3\SC(=O)NC3=O)c2C)cc1,3,0,6,3,1,2
Cc1nn(-c2ccccc2)c2sc(C(=O)NNC(=O)COc3cccc4ccccc34)cc12,0,-1,-1,-2,0,1
CC(C)(O)C(=O)N=Nc1c(O)[nH]c2ccccc12,5,0,10*,6,2,1
COc1ccc2c(C)c(CCC(=O)NC3CC3)c(=O)oc2c1,0,-1,-2,0,0,3
Nc1ccc(C(=O)N/N=C/c2sc(N3CCOCC3)nc2-c2ccccc2)cc1,2,-2,-4,2,-1,0
CC1=C(C(=O)OCC2CCCO2)C(c2coc3ccccc3c2=O)C2=C(CCCC2=O)N1 (stereo not drawn),5,-1,-2,2,-1,4.2*
CCCN1CNc2c(c(=O)[nH]c(=S)n2CCc2c(Cl)cccc2Cl)C1,-2,-1,-2,.,.,.
Cc1cccn2c(=O)c3cc(C(=O)N4CCCCC4)sc3nc12,5,1.5*,6,4,1,2
Cc1ccc(C(=O)N/N=C\c2ccccn2)cn1,0,-2,1,1,0,2
